Measured values: PubChem BioAssay AID1159580 (chemical genetic matrix, 2015)
Hit rate of the full screen: of about 5,500 compounds, about 2,000 (36%) were called active. Inconclusive results (about 18%) are left out. Rule as the data show it: active = normalized growth mostly below about 0.91 (no sharp cut-off); inconclusive = no clear call, values can overlap the other calls; inactive = mostly above about 0.92. Some of the results follow.

Assay: chemical genetic growth profiling, strain panel (AID 1159580);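 also: tested at 20 µM; growth read once vehicle control cultures reached saturation at 30 °C; 1 = growth at the plate median or of vehicle wells; lower values mean less growth of the strain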
Conditions: S. cerevisiae deletion strains, growth OD
[1] = locus YDL101C, strain DUN1, stronger effect = lower value
[2] = locus YHR030C, strain SLT2, stronger effect = lower value

Measured: normalized growth

Cc1ccc(NS(C)(=O)=O)cc1N=Cc1ccc(Cl)c(Cl)c1
inactive: locus YAL013W, strain DEP1, stronger effect = lower value 0.989 | locus YBR229C, strain ROT2, stronger effect = lower value 1 | [1] 0.965 | locus YDR150W, strain NUM1, stronger effect = lower value 0.879 | locus YEL061C, strain CIN8, stronger effect = lower value 1.02 | locus YGR078C, strain PAC10, stronger effect = lower value 0.996 | locus YGR229C, strain SMI1, stronger effect = lower value 1 | [2] 0.891 | locus YHR087W, strain rtc3, stronger effect = lower value 1.03 | locus YJL187C, strain SWE1, stronger effect = lower value 1.01 | locus YJR043C, strain POL32, stronger effect = lower value 0.989 | locus YJR075W, strain HOC1, stronger effect = lower value 0.965 | locus YKL190W, strain CNB1, stronger effect = lower value 0.999 | locus YLR039C, strain RIC1, stronger effect = lower value 0.984 | locus YLR058C, strain SHM2 (second series), stronger effect = lower value 1.02 | locus YLR085C, strain ARP6, stronger effect = lower value 1.01 | locus YLR262C, strain YPT6, stronger effect = lower value 0.951 | locus YML094W, strain GIM5, stronger effect = lower value 0.994 | locus YMR219W, strain ESC1, stronger effect = lower value 1.01 | locus YMR263W, strain SAP30, stronger effect = lower value 0.988 | locus YNL128W, strain TEP1, stronger effect = lower value 0.976 | locus YNL153C, strain GIM3, stronger effect = lower value 0.986 | locus YNL298W, strain CLA4 (second series), stronger effect = lower value 0.866 | locus YNL322C, strain KRE1, stronger effect = lower value 1 | locus YNR030W, strain Alg12, stronger effect = lower value 0.983 | locus YOL006C, strain TOP1, stronger effect = lower value 0.959 | locus YPL055C, strain LGE1, stronger effect = lower value 0.991 | locus YPL241C, strain CIN2, stronger effect = lower value 0.993 | locus YPR135W, strain CTF4, stronger effect = lower value 0.706

Cc1ccc(NS(=O)(=O)c2ccc(Cl)cc2)c(N=Cc2cc(Cl)cc(Cl)c2O)c1
inactive: locus YAR019C, strain CDC15, stronger effect = lower value 0.952 | locus YBL105C, strain PKC1, stronger effect = lower value 0.965 | locus YBR135W, strain CKS1, stronger effect = lower value 0.955 | locus YBR136W, strain MEC1, stronger effect = lower value 0.961 | locus YBR160W, strain CDC28, stronger effect = lower value 0.961 | locus YDL017W, strain CDC7, stronger effect = lower value 0.958 | locus YDL028C, strain MPS1, stronger effect = lower value 0.96 | [1] 0.968 | locus YDL108W, strain KIN28, stronger effect = lower value 0.954 | locus YDL132W, strain cdc53, stronger effect = lower value 0.962 | locus YDR052C, strain DBF4, stronger effect = lower value 0.961 | locus YDR054C, strain cdc34, stronger effect = lower value 0.929 | locus YDR226W, strain ADK1, stronger effect = lower value 0.958 | locus YFL009W, strain cdc4, stronger effect = lower value 0.945 | locus YFL029C, strain CAK1, stronger effect = lower value 0.95 | locus YFR003C, strain YPI1, stronger effect = lower value 0.948 | locus YFR028C, strain CDC14, stronger effect = lower value 0.965 | locus YIL147C, strain SLN1, stronger effect = lower value 0.949 | locus YJR016C, strain ILV3, stronger effect = lower value 0.967 | locus YKL193C, strain SDS22, stronger effect = lower value 0.968 | locus YMR001C, strain CDC5, stronger effect = lower value 0.971 | locus YMR277W, strain FCP1, stronger effect = lower value 0.936 | locus YNL006W, strain LST8, stronger effect = lower value 0.946 | locus YNL161W, strain CBK1, stronger effect = lower value 0.951 | locus YNL207W, strain RIO2, stronger effect = lower value 0.949 | locus YNL222W, strain SSU72, stronger effect = lower value 0.963 | locus YOL078W, strain AVO1, stronger effect = lower value 0.962 | locus YOR329C, strain SCD5, stronger effect = lower value 0.96 | locus YPL209C, strain IPL1, stronger effect = lower value 0.958 | locus YPR025C, strain CCL1, stronger effect = lower value 0.959 | locus YPR106W, strain ISR1, stronger effect = lower value 0.959 | locus YPR111W, strain DBF20, stronger effect = lower value 0.943 | strain TSCII, stronger effect = lower value 0.959
active: locus YDL214C, strain PRR2, stronger effect = lower value 0.277 | locus YDR477W, strain SNF1, stronger effect = lower value 0.252 | locus YER123W, strain YCK3, stronger effect = lower value 0.169 | locus YER133W, strain GLC7, stronger effect = lower value 0.269 | locus YFR019W, strain FAB1, stronger effect = lower value 0.342 | locus YGR040W, strain KSS1, stronger effect = lower value 0.323 | locus YGR052W, strain FMP48, stronger effect = lower value 0.219 | locus YGR092W, strain DBF2, stronger effect = lower value 0.137 | [2] 0.118 | locus YHR079C, strain IRE1, stronger effect = lower value 0.151 | locus YHR082C, strain KSP1, stronger effect = lower value 0.147 | locus YHR205W, strain SCH9, stronger effect = lower value 0.154 | locus YJL095W, strain BCK1, stronger effect = lower value 0.15 | locus YJL157C, strain FAR1, stronger effect = lower value 0.162 | locus YJR066W, strain TOR1 (second series), stronger effect = lower value 0.363 | locus YJR066W, strain TOR1, stronger effect = lower value 0.144 | locus YKL048C, strain ELM1, stronger effect = lower value 0.336 | locus YKL067W, strain YNK1, stronger effect = lower value 0.257 | locus YKL101W, strain HSL1, stronger effect = lower value 0.291 | locus YKL203C, strain TOR2, stronger effect = lower value 0.273 | locus YLR113W, strain HOG1, stronger effect = lower value 0.3 | locus YLR133W, strain CKI1, stronger effect = lower value 0.198 | locus YLR403W, strain SFP1, stronger effect = lower value 0.118 | locus YML070W, strain DAK1, stronger effect = lower value 0.203 | locus YMR205C, strain PFK2 (second series), stronger effect = lower value 0.289 | locus YNL020C, strain ARK1, stronger effect = lower value 0.17 | locus YNL183C, strain NPR1, stronger effect = lower value 0.208 | locus YNL307C, strain MCK1 (second series), stronger effect = lower value 0.145 | locus YOL136C, strain PFK27, stronger effect = lower value 0.193 | locus YOR061W, strain CKA2, stronger effect = lower value 0.196 | locus YOR119C, strain RIO1, stronger effect = lower value 0.303 | locus YOR231W, strain MKK1, stronger effect = lower value 0.203 | locus YPL031C, strain PHO85, stronger effect = lower value 0.231 | locus YPL153C, strain RAD53, stronger effect = lower value 0.234 | locus YPL204W, strain HRR25, stronger effect = lower value 0.211 | locus YPL256C, strain CLN2, stronger effect = lower value 0.255 | strain NNK1, stronger effect = lower value 0.776
